Structures are written as SMILES. Records with an inconclusive call do not appear. The source made the active and inactive calls. Unless noted, the call rests on the fitted dose curve; in most records, active means well fitted curve in the direction sought with a large enough effect; inconclusive means small, poorly fitted or top-dose-only effect, or another doubt; inactive means no such curve, though single readings can be large; an effect the other way counts as inactive or inconclusive.

The source of these data is PubChem BioAssay (NCATS).

Assay [1] deals with ATP-dependent 6-phosphofructokinase (Trypanosoma brucei brucei) (UniProt O15648). Kind of assay: qHTS Assay to Find Inhibitors of T. brucei phosphofructokinase: hit validation (AID 492961). Further: series mostly up to about 51 µM; on the % scale 0 is the no-effect control and ±100 the full control effect. The method in brief: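 Luminescence from ADP-Glo reports ADP generated as T. brucei PFK (1.25 nM) phosphorylates 0.5 mM fructose-6-phosphate using 0.1 mM ATP. Reactions ran 45 min at room temperature, pH 8.0.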
A general note: Quantitative high-throughput screening tests each substance at several concentrations.

Assay [2] concerns the target M-phase phosphoprotein 8 (Homo sapiens) (UniProt Q99549). The assay can be described thus: qHTS Validation Assay for Inhibitors for MPP8 Chromodomain Interactions with Methylated Histone Tails (AID 488949).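 Further: AlphaScreen signal from MPP8 chromodomain bound to biotinylated H3K9me3 peptide; top concentration of the series differs between compounds; on the % scale 0 is the no-effect control and ±100 the full control effect; nearly all actives have a fitted effect of over 55% in size.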 In outline:
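Disruption of the preformed MPP8–trimethyl-H3K9 peptide complex (both 50 nM, 30 min, RT) is measured after 30 min compound exposure, using AlphaScreen proximity beads; aurintricarboxylic acid titration serves as plate control.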

In assay [3] the target is Transient receptor potential cation channel subfamily V member 1 (Homo sapiens) (UniProt Q8NER1). The assay can be described thus: HTS Assay for Compounds that Act as Enhancers of the Vanilloid Receptor 1 (AID 488979). Further: 0% is about no effect. The method in brief: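 TRPV1 cells loaded with Fluo-8 calcium dye; compound added and Ca2+ signal (ex 480/em 520 nm) followed 3 min, then capsaicin at EC20 added and read 2 more min to detect enhancement.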

Assay [4] addresses Thyrotropin-releasing hormone receptor (Homo sapiens) (UniProt P34981). The assay can be described thus: qHTS for Small Molecule Agonists and Allosteric Enhancers of Human TRH Receptor: Validation Screen for Agonists (AID 493127;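 active means calcium activation more than 3 SD above the typical response in the agonist read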; further: 0% is about no effect). The settings on record: TRH receptor agonist cell assay; at 2 µM; stronger effect = higher value. The method in brief:
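TRHR cells loaded with fluo-8 calcium dye; FDSS kinetic fluorescence (Ex 480/Em 530) read at 1 s/cycle after 23 nL compound addition. Agonist-mode calcium response recorded before the 10 nM TRH (EC20) addition.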

Assay [5] has as its target Galactokinase (Homo sapiens) (UniProt P51570). Kind of assay: qHTS Validation Assay for Inhibitors of Human Galactokinase (GALK) (AID 493189). Further: 0% is about no effect. The method in brief: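 Compounds were pin-transferred into ATP buffer, then GALK-galactose mix was added (final 5 nM enzyme, 100 uM galactose, 35 uM ATP). After 1 h at room temperature, remaining ATP was measured luminescently.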

Assay [6] in a line: Validation screen for small molecules that induce DNA re-replication in SW480 colon adenocarcinoma cells (AID 504364). Further: 0% is about no effect. In outline:
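SW480 cells (250/well) exposed 48 h at 37 C, 5% CO2, then Hoechst-stained 40 min. Nuclear DNA content imaged by fluorescence scanning (405 nm excitation, 500-530 nm emission); re-replication scored as increased nuclei with elevated intensity.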

For assay [7], the target named is Thioredoxin reductase 1, cytoplasmic (Rattus norvegicus) (UniProt O89049). Kind of assay: qHTS Assay for Inhibitors of Mammalian Selenoprotein Thioredoxin Reductase 1 (TrxR1) (AID 488773).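 Further: drop in NADPH fluorescence over an 8 min run after selenite addition; series mostly up to about 57 µM; on the % scale 0 is the no-effect control and ±100 the full control effect; nearly all actives have a fitted effect of over 40% in size.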 The settings on record: Potency: inhibition. The method in brief:
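Steps: enzyme (90 nM) plus NADPH (400 uM final), 5 min at ~22 deg C; compound added, 15 min; selenite (400 uM final) added; fluorescence followed for 8 min. Concentration-response curves derived from the normalized delta values.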

Assay [8] addresses Flap endonuclease 1 (Homo sapiens) (UniProt P39748). The assay can be described thus: qHTS Validation Assay for the Inhibitors of Human Flap endonuclease 1 (FEN1) (AID 488816). Further: on the % scale 0 is the no-effect control and ±100 the full control effect. The method in brief:
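Human FEN1 (10 nM) preincubated 15 min at room temperature with compounds, then flap DNA substrate added at 50 nM final. Fluorescence read at 0 and 15 min; concentration-response fitted with four-parameter Hill equation.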

Assay [9] addresses Chromobox protein homolog 1 (Homo sapiens) (UniProt P83916). Kind of assay: qHTS Validation Assay for Inhibitors of HP1-beta Chromodomain Interactions with Methylated Histone Tails (AID 488953).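 Further: loss of AlphaScreen luminescence from HP1-beta binding biotinylated H3K9me3 peptide; series mostly up to about 110 µM; on the % scale 0 is the no-effect control and ±100 the full control effect; nearly all actives have a fitted effect of over 50% in size.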 The method in brief: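 HP1-beta (50 nM) preformed 30 min with biotinylated H3(1-18)K9me3 peptide (50 nM) in PBS pH 7.4, 0.01% Tween-20. Compounds added for 30 min at room temperature. Complex disruption read by AlphaScreen with streptavidin donor/nickel chelate acceptor beads (10 ug/mL each).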

Assay [10] concerns the target Methanococcus maripaludis chaperonin (MmCpn) (UniProt Q6LX38). The assay can be described thus: High-Throughput Screening for Modulators of Cytosolic Chaperonin Activity: MmCpn Primary Screen (AID 488978).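 Further: 50 nM MmCpn enzyme hydrolysing 30 µM ATP at 37 °C; 0% is about no effect.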 In outline:
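Measures ATPase turnover of the M. maripaludis chaperonin (50 nM final) against 30 uM ATP over 10 min at 37C, with compound added 5 min beforehand at room temperature. ADP is quantified by HTRF immunodetection.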

The target in assay [11] is Thyrotropin receptor (Homo sapiens) (UniProt P16473). Kind of assay: qHTS Assay for Antagonists of the Thyroid Stimulating Hormone Receptor (AID 488980). Further: series mostly up to about 58 µM; 0% is about no effect. In outline:
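Cells expressing human TSHR (HEK293) are dispensed in HBSS/HEPES containing 70 uM RO 20-1724, compound is added, then TSH at EC80 (4 nM final). Antibody in lysis buffer follows, 30 minutes at room temperature before HTRF detection.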

For assay [12], the target named is D(1A) dopamine receptor (Homo sapiens) (UniProt P21728). Kind of assay: HTS Assay for Allosteric Agonists of the Human D1 Dopamine Receptor: Primary Screen for Agonists (AID 488981). Further: 0% is about no effect. The method in brief:
(§1)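 Tetracycline-induced HEK293 Trex D1 cells with forced coupling to calcium, loaded with no-wash calcium dye; kinetic fluorescence read 180 s after compound addition for agonism, then a further 180 s after an EC20 dopamine challenge for potentiation.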

Assay [13] has the same target. The assay can be described thus: HTS Assay for Allosteric Agonists of the Human D1 Dopamine Receptor: Primary Screen for Potentiators (AID 488982). Further: 0% is about no effect. In outline: as §1
Assay [14] has the same target. The assay can be described thus: HTS Assay for Allosteric Agonists of the Human D1 Dopamine Receptor: Primary Screen for Antagonists (AID 488983).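 Further: calcium flux response to an EC80 dopamine challenge measured with no-wash dye; on the % scale 0 is the no-effect control and ±100 the full control effect; nearly all actives have a fitted effect of over 65% in size.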 In outline: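 Tetracycline-induced HEK293 T-REx D1 line, force-coupled to calcium flux, read with no-wash calcium dye. Compound added after 10 s baseline, read 180 s for agonism, then EC80 dopamine added and read a further 180 s.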

The target in assay [15] is ATPase family AAA domain-containing protein 5 (Homo sapiens) (UniProt Q96QE3). The assay can be described thus: Validation screen for small molecules that inhibit ELG1-dependent DNA repair in human embryonic kidney (HEK293T) cells expressing luciferase-tagged ELG1 (AID 493107).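 Further: cells co-treated with the DNA-damaging agent 5-fluorouridine alongside compound; series mostly up to about 46 µM; on the % scale 0 is the no-effect control and ±100 the full control effect; inhibitors lower the ELG1-luciferase luminescence signal; nearly all actives have a fitted effect of over 70% in size.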 The method in brief: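 HEK293T cells expressing luciferase-tagged ELG1, 2,000 per well, treated with 5-fluorouridine plus compound for 16 h at 37 C. ONE-Glo luminescence after 30 min at room temperature reports ELG1 reporter level.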

A short description of assay [16]: Nrf2 qHTS screen for inhibitors: Validation (AID 493153; active means well fitted inhibition curve with a large enough effect in the main read-out, with a control signal flat, not every such curve was filed as active). The settings on record: Potency: luciferase luminescence; viability change: measured here: cytotoxicity max response. The method in brief:
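A549 cells carrying ARE-firefly luciferase reporter, 5000 cells/well in 5% FBS OPTI-MEM, treated with compound over a concentration series for 18-24 h at 37 C. Luciferase luminescence gave Nrf2 activity; CellTiter-Fluor fluorescence gave viability.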

The nature of assay [17]: qHTS for Inhibitors of Cell Surface uPA Generation: Validation Assay (AID 493164). Further: 0% is about no effect. In outline: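 RAW 264.7 cells (4000/well) were plated overnight, then exposed for 18 h at 37 C, 5% CO2 to compounds in a 7-point 1:5 titration (2.45 nM–38.3 uM final). Intracellular ATP was read by ATP-Lite luminescence.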
The target in assay [18] is Peptidyl-prolyl cis-trans isomerase NIMA-interacting 1 (Homo sapiens) (UniProt Q13526). The assay can be described thus: qHTS Validation Assay to Find Inhibitors of Pin1 (AID 504536; active means well fitted inhibition curve with a large enough effect in the polarisation, with a control signal flat, not every such curve was filed as active; the % refers to the polarisation;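 further: 0% = full Pin1 enzyme wells and -100% = no-enzyme wells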). The method in brief:
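Fluorescence polarization competition: compounds (titration) displace HiFluor-488-labeled Pin1-1b peptide from Pin1 (0.3 uM final) in pH 7.5 HEPES buffer with DTT, 10 min at room temperature; %Activity normalized to no-enzyme wells, curves fitted.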

Assay [19] addresses Phosphoglycerate kinase, glycosomal (Trypanosoma brucei brucei) (UniProt P07378). Kind of assay: qHTS Validation Assay to Find Inhibitors of Phosphoglycerate Kinase (AID 504547).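 Further: control wells lack PGK and mark full inhibition.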 The method in brief: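 PGK activity was coupled to GAPDH (100nM final), which generates the unstable substrate 1,3-bisphosphoglycerate in-well. Reactions ran 60 minutes at room temperature in 100mM TEA pH 7.6, 5mM MgCl2, 0.01% Tween-20, then Kinase-Glo Plus luminescence was read.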

In assay [20] the target is Tyrosyl-DNA phosphodiesterase 1 (Homo sapiens) (UniProt Q9NUW8). Kind of assay: Confirmation Assay for Inhibitors of Tyrosyl-DNA Phosphodiesterase (TDP1) (AID 489007). Further: potency means the concentration at half of the fitted maximal effect; nearly all actives have a fitted effect of over 40% in size. The settings on record: recombinant human TDP1 enzymatic activity, dose-response. The method in brief:
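Recombinant human Tdp1 (1 nM final), expressed in E. coli, preincubated 15 min with compound. Then 15 nM 5'-biotin/3'-phosphotyrosine-FITC DNA substrate added for 5 min at room temperature. AlphaScreen beads (10 ug/ml) added for 10 min; cleavage gives signal loss.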

Chain of Flap endonuclease 1 (Homo sapiens) (P39748 whole entry, looked up): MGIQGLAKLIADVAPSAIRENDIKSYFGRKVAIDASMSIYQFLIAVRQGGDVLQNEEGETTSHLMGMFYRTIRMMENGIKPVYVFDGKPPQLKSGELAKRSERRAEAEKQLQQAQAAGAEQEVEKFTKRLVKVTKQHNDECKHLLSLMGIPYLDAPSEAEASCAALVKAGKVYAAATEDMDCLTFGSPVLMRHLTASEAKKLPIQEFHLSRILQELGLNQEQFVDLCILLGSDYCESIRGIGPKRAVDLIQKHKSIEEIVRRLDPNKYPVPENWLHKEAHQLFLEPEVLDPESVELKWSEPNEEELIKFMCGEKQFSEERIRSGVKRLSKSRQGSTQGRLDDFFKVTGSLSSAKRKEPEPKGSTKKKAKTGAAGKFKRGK
Chain of D(1A) dopamine receptor (Homo sapiens) (P21728 whole entry, looked up): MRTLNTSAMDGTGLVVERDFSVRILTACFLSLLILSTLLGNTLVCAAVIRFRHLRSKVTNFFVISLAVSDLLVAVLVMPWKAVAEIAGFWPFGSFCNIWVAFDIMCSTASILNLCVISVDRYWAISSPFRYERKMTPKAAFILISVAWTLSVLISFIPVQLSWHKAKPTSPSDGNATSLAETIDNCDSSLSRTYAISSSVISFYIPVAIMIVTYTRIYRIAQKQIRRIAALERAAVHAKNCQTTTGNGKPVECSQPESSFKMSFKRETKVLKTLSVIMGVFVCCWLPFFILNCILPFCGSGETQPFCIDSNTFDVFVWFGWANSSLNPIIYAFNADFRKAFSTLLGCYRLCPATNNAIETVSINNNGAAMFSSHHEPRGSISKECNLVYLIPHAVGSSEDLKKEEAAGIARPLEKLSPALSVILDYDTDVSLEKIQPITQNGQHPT
Chain of M-phase phosphoprotein 8 (Homo sapiens) (Q99549 whole entry, looked up): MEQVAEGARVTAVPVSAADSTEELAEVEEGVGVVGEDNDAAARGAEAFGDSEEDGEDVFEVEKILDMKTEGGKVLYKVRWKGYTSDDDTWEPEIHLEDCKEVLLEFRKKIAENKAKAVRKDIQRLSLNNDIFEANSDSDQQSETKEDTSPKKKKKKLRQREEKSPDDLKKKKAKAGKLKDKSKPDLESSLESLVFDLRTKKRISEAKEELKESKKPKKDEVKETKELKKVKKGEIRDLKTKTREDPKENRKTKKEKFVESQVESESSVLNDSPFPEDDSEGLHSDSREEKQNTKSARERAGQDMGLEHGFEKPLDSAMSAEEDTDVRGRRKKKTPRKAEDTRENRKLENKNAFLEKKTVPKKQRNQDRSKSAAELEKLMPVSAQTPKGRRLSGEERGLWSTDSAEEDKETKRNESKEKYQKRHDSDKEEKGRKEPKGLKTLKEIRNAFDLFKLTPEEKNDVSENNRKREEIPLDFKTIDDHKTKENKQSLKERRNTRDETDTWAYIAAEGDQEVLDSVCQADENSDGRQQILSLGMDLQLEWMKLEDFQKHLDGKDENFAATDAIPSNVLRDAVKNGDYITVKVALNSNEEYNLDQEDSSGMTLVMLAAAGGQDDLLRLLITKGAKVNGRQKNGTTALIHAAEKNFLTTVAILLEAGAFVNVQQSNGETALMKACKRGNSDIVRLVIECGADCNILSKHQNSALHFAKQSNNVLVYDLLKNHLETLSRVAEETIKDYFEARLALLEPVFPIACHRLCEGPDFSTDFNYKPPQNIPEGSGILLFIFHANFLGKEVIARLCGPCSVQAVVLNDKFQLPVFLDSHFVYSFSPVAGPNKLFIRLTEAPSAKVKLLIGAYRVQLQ
Chain of Peptidyl-prolyl cis-trans isomerase NIMA-interacting 1 (Homo sapiens) (Q13526 whole entry, looked up): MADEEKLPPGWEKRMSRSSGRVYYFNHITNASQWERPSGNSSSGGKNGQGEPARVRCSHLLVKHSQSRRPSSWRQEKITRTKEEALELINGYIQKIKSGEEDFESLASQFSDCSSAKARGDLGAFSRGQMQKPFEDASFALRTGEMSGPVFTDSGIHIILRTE
Chain of ATP-dependent 6-phosphofructokinase (Trypanosoma brucei brucei) (O15648 whole entry, looked up): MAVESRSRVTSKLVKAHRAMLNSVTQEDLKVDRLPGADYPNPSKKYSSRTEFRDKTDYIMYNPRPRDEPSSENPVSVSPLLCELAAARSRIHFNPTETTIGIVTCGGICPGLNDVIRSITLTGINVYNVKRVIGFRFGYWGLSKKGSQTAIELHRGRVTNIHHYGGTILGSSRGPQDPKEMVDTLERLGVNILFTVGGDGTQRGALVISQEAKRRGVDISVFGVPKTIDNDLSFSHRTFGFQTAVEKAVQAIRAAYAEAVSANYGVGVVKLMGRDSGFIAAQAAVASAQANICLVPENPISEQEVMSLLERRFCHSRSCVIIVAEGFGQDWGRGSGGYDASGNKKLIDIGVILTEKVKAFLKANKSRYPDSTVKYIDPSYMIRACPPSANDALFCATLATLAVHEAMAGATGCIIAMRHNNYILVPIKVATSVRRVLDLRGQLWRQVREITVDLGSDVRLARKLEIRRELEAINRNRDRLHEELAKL
Chain of Thioredoxin reductase 1, cytoplasmic (Rattus norvegicus) (O89049 whole entry, looked up): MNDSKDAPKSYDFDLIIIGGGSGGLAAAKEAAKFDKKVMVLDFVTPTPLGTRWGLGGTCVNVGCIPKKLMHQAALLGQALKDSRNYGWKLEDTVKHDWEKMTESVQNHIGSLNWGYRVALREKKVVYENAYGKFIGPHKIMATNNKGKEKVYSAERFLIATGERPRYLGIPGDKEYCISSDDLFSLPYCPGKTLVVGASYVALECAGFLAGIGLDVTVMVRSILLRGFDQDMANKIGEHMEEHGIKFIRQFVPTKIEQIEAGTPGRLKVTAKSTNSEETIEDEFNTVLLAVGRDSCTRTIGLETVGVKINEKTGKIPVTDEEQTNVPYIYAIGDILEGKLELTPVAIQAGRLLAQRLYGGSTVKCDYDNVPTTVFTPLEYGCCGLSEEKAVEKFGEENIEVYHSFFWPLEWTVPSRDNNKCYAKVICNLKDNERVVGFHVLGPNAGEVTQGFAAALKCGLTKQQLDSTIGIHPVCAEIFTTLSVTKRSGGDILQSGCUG
Chain of Thyrotropin-releasing hormone receptor (Homo sapiens) (P34981 whole entry, looked up): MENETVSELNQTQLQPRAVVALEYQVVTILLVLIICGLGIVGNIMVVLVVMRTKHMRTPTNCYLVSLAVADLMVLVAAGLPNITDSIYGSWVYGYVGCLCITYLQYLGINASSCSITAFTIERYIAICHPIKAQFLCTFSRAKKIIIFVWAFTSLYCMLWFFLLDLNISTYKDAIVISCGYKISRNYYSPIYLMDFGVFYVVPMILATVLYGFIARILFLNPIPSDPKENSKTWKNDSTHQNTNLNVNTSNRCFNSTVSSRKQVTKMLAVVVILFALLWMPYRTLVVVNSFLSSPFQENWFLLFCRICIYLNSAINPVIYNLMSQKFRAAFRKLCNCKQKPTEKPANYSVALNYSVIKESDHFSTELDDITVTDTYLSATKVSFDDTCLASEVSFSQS
Chain of Transient receptor potential cation channel subfamily V member 1 (Homo sapiens) (Q8NER1 whole entry, looked up): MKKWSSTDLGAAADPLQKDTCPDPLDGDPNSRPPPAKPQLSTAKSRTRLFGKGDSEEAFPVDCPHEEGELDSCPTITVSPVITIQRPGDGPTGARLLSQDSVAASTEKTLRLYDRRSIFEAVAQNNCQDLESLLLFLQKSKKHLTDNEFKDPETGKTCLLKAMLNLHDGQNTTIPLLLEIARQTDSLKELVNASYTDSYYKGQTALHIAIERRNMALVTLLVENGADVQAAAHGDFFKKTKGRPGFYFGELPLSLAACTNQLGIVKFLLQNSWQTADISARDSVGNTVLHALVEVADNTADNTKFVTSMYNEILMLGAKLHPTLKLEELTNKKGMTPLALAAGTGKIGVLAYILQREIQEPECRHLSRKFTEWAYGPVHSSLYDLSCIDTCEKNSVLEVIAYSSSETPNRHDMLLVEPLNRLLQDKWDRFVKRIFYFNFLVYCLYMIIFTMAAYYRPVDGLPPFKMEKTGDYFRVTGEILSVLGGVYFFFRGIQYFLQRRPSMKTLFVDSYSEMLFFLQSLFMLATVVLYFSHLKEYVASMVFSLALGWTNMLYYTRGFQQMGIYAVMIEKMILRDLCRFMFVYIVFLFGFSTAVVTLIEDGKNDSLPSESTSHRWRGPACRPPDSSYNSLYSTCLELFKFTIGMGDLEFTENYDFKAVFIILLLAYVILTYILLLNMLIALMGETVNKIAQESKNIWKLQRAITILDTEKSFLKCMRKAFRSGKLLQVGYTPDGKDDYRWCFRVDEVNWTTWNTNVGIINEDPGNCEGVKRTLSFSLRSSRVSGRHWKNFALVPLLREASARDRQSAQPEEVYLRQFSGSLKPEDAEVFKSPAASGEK
Chain of Chromobox protein homolog 1 (Homo sapiens) (P83916 whole entry, looked up): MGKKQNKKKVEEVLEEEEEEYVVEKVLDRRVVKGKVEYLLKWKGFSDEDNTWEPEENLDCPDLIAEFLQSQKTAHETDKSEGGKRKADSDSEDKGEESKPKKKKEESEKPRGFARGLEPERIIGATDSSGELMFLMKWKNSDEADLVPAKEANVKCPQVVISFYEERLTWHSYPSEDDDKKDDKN
Chain of Methanococcus maripaludis chaperonin (MmCpn) (Q6LX38 1-543): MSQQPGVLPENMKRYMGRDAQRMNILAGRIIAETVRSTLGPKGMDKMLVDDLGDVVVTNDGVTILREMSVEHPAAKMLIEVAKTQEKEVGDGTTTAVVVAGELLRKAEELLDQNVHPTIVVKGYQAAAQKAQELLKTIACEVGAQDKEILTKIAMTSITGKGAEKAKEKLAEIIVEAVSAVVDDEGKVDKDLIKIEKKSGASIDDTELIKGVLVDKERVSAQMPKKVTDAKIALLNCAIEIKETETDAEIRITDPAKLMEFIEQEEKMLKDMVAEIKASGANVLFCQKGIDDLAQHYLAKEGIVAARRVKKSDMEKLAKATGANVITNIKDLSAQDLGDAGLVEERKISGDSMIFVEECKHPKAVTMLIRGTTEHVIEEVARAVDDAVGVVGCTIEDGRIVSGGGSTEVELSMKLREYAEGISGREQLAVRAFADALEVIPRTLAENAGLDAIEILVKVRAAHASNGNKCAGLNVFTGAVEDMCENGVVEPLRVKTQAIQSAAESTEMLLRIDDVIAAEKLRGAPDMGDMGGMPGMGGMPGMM

Take `CN1CCCC(n2nc(Cc3ccc(Cl)cc3)c3ccccc3c2=O)CC1` (configuration not stated): in assay [1], the Potency result was “inactive”.

For `CC(C)(C)NC(=O)[C@H]1CC[C@H]2[C@@H]3CC[C@H]4NC(=O)C=C[C@]4(C)[C@H]3CC[C@]12C`, the Potency result in assay [2] was “inactive”. In addition, the result in assay [3], in [5] and in assay [6] was inactive. Also, the activation in assay [4] is 0.688% (inactive).

Take `CCCCS(=N)(=O)CCC(N)C(=O)O` (configuration not stated): the Potency entry in [7], in [8], in [2], in assay [9], in assay [15] and in [16] was “inactive” throughout. Besides, the Potency result in [19] was “inactive”. The molecule was classed as inactive in assay [10], in assay [3], in [11], in assay [12], in assay [13] and in [14]. The call in assay [17], in assay [5], in assay [6] and in [18] was inactive. In addition, the activation in [4] was -2.38% (inactive). Moreover, the viability change in [16] turned out to be 4.08%.

For `CCN(CC)CCn1c(=O)c(Cc2ccc(OC)cc2)nc2ccccc21`, the Potency result in [7], in [2], in [9], in assay [15], in assay [16] and in assay [19] was “inactive” in each case. Further, the molecule was called inactive in assay [10], in assay [12], in [13], in assay [14], in assay [17] and in [18]. Further, the viability change in assay [16] is -5.84%.

`C[C@]12C=CC(=O)C=C1CC[C@@H]1[C@@H]2C(=O)C[C@@]2(C)[C@H]1CC[C@]2(O)C(=O)CO`: in assay [1], the Potency result was “inactive”.

`O=c1oc2c(O)c(O)cc3c(=O)oc4c(O)c(O)cc1c4c23`: the Potency in assay [20] is 4 nM (active).

Turning to `Cc1cccc(Nc2ccncc2S(=O)(=O)NC(=O)NC(C)C)c1`, the Potency result in [1] was “inactive”.

On to `CC(=O)[C@H]1CC[C@H]2[C@@H]3CCC4=CC(=O)CC[C@]4(C)[C@H]3CC[C@]12C`, for which the Potency result in assay [7], in assay [8], in assay [2], in assay [9] and in [19] was “inactive” in each case. In addition, the outcome in [10], in assay [3], in [11], in assay [12], in assay [13] and in [17] was inactive. Further, the molecule was classed as inactive in assay [5], in assay [6] and in assay [18].

On to `CCN(CC)CC#CCOC(=O)C(O)(c1ccccc1)C1CCCCC1` (configuration not stated), for which the Potency entry in assay [7], in assay [8], in [2], in assay [9], in assay [15] and in assay [16] was “inactive” throughout. Also, the Potency result in assay [19] was “inactive”. The outcome in assay [10], in assay [3], in assay [11], in [12], in assay [14] and in [17] was inactive. The result in assay [6] and in assay [18] was inactive. Also, the activation in assay [4] is -7.56% (inactive). Moreover, the viability change in assay [16] was -11.3%.
